# Compounds with a hit are over-represented: about 2.4% of the library has one in this group of screens.
# TRHR ag: activates the human TRH receptor; P34981; TRHR cells, calcium flux fluo-8, FDSS agonist mode; activation, % at 2 µM; 0.18% of 360,000 active; in the data active = activation above about 30%; also: 0% is about no effect
# Target sequence (P34981 whole entry, looked up): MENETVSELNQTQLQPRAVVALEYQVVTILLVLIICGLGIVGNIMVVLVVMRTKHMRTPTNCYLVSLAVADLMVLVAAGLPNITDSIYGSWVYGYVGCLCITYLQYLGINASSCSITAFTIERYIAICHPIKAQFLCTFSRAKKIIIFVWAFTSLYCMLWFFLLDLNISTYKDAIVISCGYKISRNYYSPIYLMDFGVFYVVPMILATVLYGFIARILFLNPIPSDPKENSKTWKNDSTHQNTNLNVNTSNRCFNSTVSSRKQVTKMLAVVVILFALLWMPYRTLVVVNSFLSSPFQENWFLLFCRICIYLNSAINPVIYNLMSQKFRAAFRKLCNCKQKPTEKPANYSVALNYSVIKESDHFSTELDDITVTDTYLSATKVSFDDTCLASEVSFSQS
#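 TRHR-expressing cells loaded with fluo-8 calcium dye; 23 nL library compound pin-transferred, kinetic FDSS fluorescence (Ex 480/Em 530) recorded about 180 s for agonist-induced calcium release, before a 10 nM TRH EC20 addition for potentiator mode.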
# TRHR PAM: allosteric enhancers of human TRH receptor; P34981; TRHR cells, fluo-8 calcium fluorescence, EC20 TRH enhancement; enhancement, % at 2 µM; 0.66% of 360,000 active; AID 493056; in the data active = enhancement above about 30%; also: 0% is about no effect
#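 Enhancer read-out: after compound pinning and an initial kinetic agonist-mode read, an EC20 of TRH (10 nM final) was injected and fluo-8 calcium signal (Ex 480/Em 530) followed at 1 s/cycle for 100 cycles in TRHR-expressing cells.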
# HEK293 tox: cytotoxicity counter-screen for GLP-1 receptor inverse agonists; HEK293 cAMP-luciferase reporter cells, luminescence, 24 h; Potency, µM (series often up to 38.3 µM), inactives show at the top dose activity change, negative = inhibition, actives largely listed as inhibitors; 0.13% of 410,000 active; AID 624418;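 also: loss of luciferase light is scored as toxicity; potency is read from the fitted curve at half-maximal effect; % is scaled to controls: 0 for no effect and ±100 for the full control effect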
#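 Compound-treated cells are incubated 24 hr at 37 deg C under 5% CO2 after a 12 hour attachment period, then luciferase detection reagent is added and luminescence is measured following 12 min at room temperature; lowered signal indicates toxicity.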
# GLP-1R inv ag: inverse agonists of human GLP-1 receptor; P43220; HEK293 GLP-1R CRE-luciferase, luminescence, 24 h; GLP-1R form is constitutively active; Potency, µM (series often up to 38.3 µM), for inactives: at the top dose activity change, negative = inhibition, usual class: inhibitors; 1.6% of 410,000 active; AID 624417; also: potency is read from the fitted curve at half-maximal effect; % is scaled to controls: 0 for no effect and ±100 for the full control effect; nearly all actives have a fitted effect of over 55% in size
#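 Inverse agonism was detected as reduced cAMP-driven luciferase luminescence after 24 h compound treatment. The cells were HEK293 clones expressing constitutively active human GLP-1R with the reporter. Reporter-only and GPR119 cell lines served as counterscreen controls.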
# PTHR1 ag: activates the human parathyroid hormone receptor PTHR1; HEK293 GP2 PTHR1 cells, GloSensor cAMP luminescence, 1 h; Potency, µM (titrated, usually from 115 µM), inactives show at the top dose activation, hits mostly activators; 0.075% of 410,000 active; AID 743266; also: potency is read from the fitted curve at half-maximal effect; nearly all actives have a fitted effect of over 55% in size
#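 HEK-293-derived GP2 cells expressing PTHR1 and a GloSensor cAMP reporter, 3,000/well, plated overnight, given luciferin plus IBMX (each 0.5 mM as added) for 1 h at 37 °C, then compound for 1 h at 37 °C. Luminescence was read after 15 min at room temperature.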
# GLP-1R agonist: activates the human GLP-1 receptor; P43220; HEK293 GLP-1R CRE-luciferase, luminescence, 4-6 h; cells express a hypersensitive GLP-1R form; Potency, µM (doses to about 45.6 µM), without a hit: top-dose activation, usual class: activators; 0.007% of 380,000 active; also: potency is read from the fitted curve at half-maximal effect; % of control where 0% means no effect
# * hit, by the source's call; i = inactive; ? = inconclusive; . = no result given; [ ] = another dose, or the depositor's remark. Unless noted, calls follow the shape of the dose curve; as a rule, active = well fitted curve in the direction sought with a large enough effect; inconclusive = small, poorly fitted or top-dose-only effect, or another doubt; inactive = no such curve, though single readings can be large; an effect the other way counts as inactive or inconclusive.
SMILES,TRHR ag,TRHR PAM,HEK293 tox,GLP-1R inv ag,PTHR1 ag,GLP-1R agonist
O=[N+]([O-])c1cccc(C2NCC(c3ccccc3Cl)c3c2[nH]c2ccccc32)c1 (configuration not stated),1,-3,-3%[7.66 µM],?,-13%,-5%
C/C(=N\N=C(N)N)c1ccc(Cl)c(Cl)c1,1,-1,?,8.9µM*,-3%,-2%
S=C(NC1CCCCC1)NN(c1ccccc1)c1ccccc1,-2,14,?,10µM*,-6%,-3%
COc1cc(CN2CCNC(=O)C2CC(=O)N2CCCO2)cc(OC)c1 (configuration not stated),0,11,10%,13%,i,10%
COc1ccc(N(C)S(=O)(=O)c2ccc(Cl)c(C(=O)NCCc3ccc(Cl)cc3)c2)cc1,1,-17,15%,?,-67%,9%
CC(OC(=O)c1oc2ccccc2c1COc1ccccc1)C(=O)NC(N)=O (configuration not stated),0,5,0%,-21%,25%,22%
CC(C)N(CC#CCC(O)(c1ccccc1)c1ccccc1)CCO,1,-4,-14%,10µM*,-2%,-1%
COc1ccc(CCN(C)CCCN2CC(c3ccccc3)CC2=O)cc1OC (configuration not stated),-1,3,3%,-5%,-2%,1%
Cc1cc(C)c(/C([O-])=C(/C(=S)Nc2ccc(SC(F)F)cc2)[n+]2ccccc2)cc1C,-1,0,-18%,?,-30%,6%
C1CC2CN(c3nc4nonc4nc3N3CCSCC3)CCN2C1 (configuration not stated),-1,-7,-28%,?,i,3%
O=C1CCCc2ccccc2N1Cc1ccc(F)cc1,-1,9,-3%,-40%,-43%,-1%
CC(C)(C)Nc1nc(Cl)nc(NCCN2CCOCC2)n1,0,1,-9%,6%,-1%,5%
CCCCCCCN1C2=NCCN2c2ccccc21,1,-1,?,5.6µM*,i,-3%
Cc1ccc(Cn2ccsc2=NC(=O)COC(=O)c2ccc(NC(=O)CC#N)cc2)cc1,3,-4,10%,-2%,-31%,1%
O=C(O)C1CC(c2ccccc2)=NO1 (configuration not stated),-1,33*,-17%,0%,i,-8%
Cn1c(C=O)c(-c2ccc3c(c2)OCCO3)c2ccccc21,0,4,0%,?,-2%,-4%
CCCN(Cc1nc(-c2ccc(Cl)cc2)no1)CC1CCCO1 (configuration not stated),1,-5,15%,?,-25%,3%
Cn1c(NC2CCCCC2)c(N=O)c(=O)n(C)c1=O,0,6,-1%,0%,-4%,2%
COc1ccc(C2C(C#N)=C(N)N(Nc3ccccc3)C3=C2C(=O)CC(C)(C)C3)cc1C (configuration not stated),0,-2,162%,?,-72%[57.5 µM],-12%
CCN(CC)C1=CC2=CC(=C(C#N)C#N)CCC2CC1 (configuration not stated),0,4,12%,0%,i,4%
O=C(CCl)N1CCN(S(=O)(=O)c2ccc3ccccc3c2)CC1,0,7,?,10µM*,-32%,1%
CCN(CC)C(=O)C(Oc1ccc(S(=O)(=O)N2CCCC2)cc1[N+](=O)[O-])c1ccccc1 (configuration not stated),-1,-13,6%,-7%,-1%,11%
Cc1nn(-c2ccc(F)cc2)c(Cl)c1C(=O)OC(C)C(=O)N(C)C1CCCCC1 (configuration not stated),-1,-9,-7%,5µM*,-8%,-5%
C(=N\Nc1nc2ccccc2[nH]1)/c1ccc2ncccc2c1,0,1,?,?,-65%,9%
COc1ccnc(CSC(N)=Nc2cccc(C(F)(F)F)c2)c1,0,2,14%,11µM*,-16%,12%
SMILES,TRHR ag,TRHR PAM,HEK293 tox,GLP-1R inv ag,PTHR1 ag,GLP-1R agonist
COc1cc(CNCCO)cc(Br)c1OCc1ccccc1Cl,1,2,?,6.3µM*,i,-1%
COc1ccc(Cl)cc1NC(=O)CN(C)C(C)C(=O)NC(=O)NC1CCCCC1 (configuration not stated),0,-5,?,3.2µM*,-15%,-15%
O=C(N/N=C/c1cc([N+](=O)[O-])ccc1O)c1ccc2c(c1)OCCO2,-1,9,3.5µM*,?,i,-2%
C=CCc1cc(Cl)ccc1OCCOCCN(C)C,1,-4,1%,7.1µM*,i,-2%
COc1cccc(C=Nc2ccc(N3CCOCC3)cc2)c1O,-2,36*,2%,-3%,i,14%
COc1cccc2c1C(=N)c1c(O)c3c(c(O)c1C2=O)CC(O)(C(C)=O)CC3OC1CC(N)C(O)C(C)O1 (configuration not stated),.,.,?,?,-16%,-16%
O=C(O)CCC(=O)N1N=C(c2cccs2)CC1c1cn(-c2ccccc2)nc1-c1ccccc1 (configuration not stated),0,34*,-11%,-21%,i,-3%
Cc1nc2sc(C)c(C)n2c(=O)c1S(=O)(=O)N1CCN(c2ccccc2F)CC1,0,35*,-8%,3%,i,.
C/C(=N\NC(=S)NC1CCCCC1)c1ccccc1,1,4,?,5.6µM*,-17%,6%
COc1ccc(Oc2ncccc2[N+](=O)[O-])cc1,-1,-7,2%,-13%,-19%,13%
CN(Cc1cnn(C)c1)C(=O)C1CCC(=O)N(C2CCCCCC2)C1 (configuration not stated),1,0,3%,9%,i,3%
CCc1ccc(OCC(=O)NCCN(C)C)c(Br)c1,0,9,9%,10µM*,i,11%
Nc1nc(N=Nc2ccc(O)cc2)cc(=O)[nH]1,.,.,10µM*,-8%,7%,1%
COc1ccccc1CC(=O)N(Cc1ccccc1)c1ccc(C)cc1,1,-2,-20%,8.9µM*,i,12%
O=C1N[C@@H](Cc2c[nH]c3ccccc23)COC(=O)[C@H](Cc2ccc(F)cc2)C/C=C\C[C@@H]1CC(=O)N(CCO)Cc1ccccc1,.,.,-30%,4%,-10%,-3%
CCn1c2ccccc2c2cc(CN3CCN(Cc4ccc(OC)c(OC)c4)CC3)ccc21,0,8,-9%,?,i,.
